Measured values published in PubChem BioAssay AID624273 (Broad Institute, 2012).
Hit rate of the full screen: of about 1,000 compounds, about 230 (23%) were called active. Another 1% or so got no clear call; they are omitted. The list shows a part of the results. Results with a measured potency or affinity are listed apart. A number with no mark means an inactive call. How the calls were made is not given here.

target: Long-chain-fatty-acid--AMP ligase FadD28 (Mycobacterium tuberculosis (strain ATCC 25618 / H37Rv)) (UniProt P9WQ59); assay: inhibitors of FadD28 bisubstrate probe binding, dose response, biochemical, fluorescence polarization, cherry-pick (AID 624273); conditions: series mostly up to 50 µM; activity change, negative = inhibition: at the top concentration
Sequence (P9WQ59 whole entry, looked up): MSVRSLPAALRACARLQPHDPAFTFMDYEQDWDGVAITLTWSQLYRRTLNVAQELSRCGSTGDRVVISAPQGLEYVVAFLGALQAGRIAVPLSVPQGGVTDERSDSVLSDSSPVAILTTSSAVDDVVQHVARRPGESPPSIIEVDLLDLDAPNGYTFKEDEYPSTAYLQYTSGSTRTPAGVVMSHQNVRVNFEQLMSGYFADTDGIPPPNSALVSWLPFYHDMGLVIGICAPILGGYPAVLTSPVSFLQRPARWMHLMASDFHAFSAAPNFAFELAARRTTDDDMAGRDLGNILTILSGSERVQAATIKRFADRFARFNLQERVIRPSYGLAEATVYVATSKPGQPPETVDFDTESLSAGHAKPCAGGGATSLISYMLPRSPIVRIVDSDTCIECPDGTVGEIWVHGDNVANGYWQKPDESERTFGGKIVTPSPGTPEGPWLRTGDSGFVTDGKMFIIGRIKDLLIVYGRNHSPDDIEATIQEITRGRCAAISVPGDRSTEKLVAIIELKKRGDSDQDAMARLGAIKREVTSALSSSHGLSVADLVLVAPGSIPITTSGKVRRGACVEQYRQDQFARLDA

Compound	activity change, negative = inhibition [%]
Cc1ccc(S(=O)(=O)N(C)C)cc1NC(=O)CSc1nnnn1-c1ccc(O)cc1	-14.5
CC1(C)Cc2nc3oc4c(NCc5ccccc5)ncnc4c3cc2CO1	-2.72
CCN=c1scc(C)n1/N=C/c1cc(Br)c(O)c(Br)c1	-4.09
O=C(CSc1ncn[nH]1)Nc1ccc(S(=O)(=O)Nc2ncccn2)cc1	-3.33
O=C(CSc1ccc(Br)c2cccc(Cl)c12)Nc1ccc(S(=O)(=O)Nc2nccs2)cc1	-15.1
COc1ccccc1COC(=O)c1cccc(S(=O)(=O)N2CCCC2)c1	-0.209
COc1ccccc1[C@@H]1C(c2cccc(C)c2)=NN(c2ccccc2)[C@H]1C(=O)N1CCOC1=O	0.248
O=c1cc(CN2CCc3ccccc32)c2ccc(O)cc2o1	-8.7
O=C(O)Cc1ccc2c(c1)N(S(=O)(=O)c1cccs1)CC(C(=O)O)O2 (stereo not drawn)	-14.2
OCCN1CCN(c2ncnc3c2ncn3[C@H]2CN(Cc3ccncc3)C[C@@H](CO)O2)CC1	-2.24
COc1ccc(CCNC(=O)CN(c2ccc(C)cc2)S(=O)(=O)c2c(C)noc2C)cc1OC	-2.72
Nc1ccc2c(c1)[nH]c(=O)c1cc(N)ccc12	-0.111
Cc1cc(NS(=O)(=O)c2ccc(NC(=O)Cc3ccccc3)cc2)nc(C)n1	-4.8
COc1ccccc1NS(=O)(=O)c1cccc(NC(=O)Nc2cccc(Cl)c2)c1	-3.21
O=[N+]([O-])c1cc(S(=O)(=O)Nc2cccc(C(F)(F)F)c2)ccc1-n1nnc2ccccc21	-21.8
CC(=O)Nc1ccc(S(=O)(=O)NC2=C(N3CCN(c4ccc(F)cc4)CC3)C(=O)c3ccccc3C2=O)cc1	-18.6
NS(=O)(=O)c1cccc(NS(=O)(=O)c2ccc(/C=C/C(=O)OCC(=O)c3ccccc3)cc2)c1	-0.888
O=C1C(Cl)=C(NCCN2CCOCC2)C(=O)c2ccccc21	-8.82
O=C(NN=C1CCCC1)c1cc(Cl)cc(Cl)c1O	-17.8
N#Cc1cc2c(nc1SCc1ccc(Cl)nc1)CCCCC2	-3.38
Cc1ccc2oc(C(=O)N3CCCCCC3)c(C)c2c1	0.038

Compound	activity change, negative = inhibition [%]
O=C(CSc1ccccn1)N1CCN(S(=O)(=O)c2ccc(Cl)cc2)CC1	-7.31
Cc1ccnc(NC(=O)CCC(=O)N(CC(=O)NCC2CCCO2)Cc2ccc(F)cc2)c1 (stereo not drawn)	-1.94
Cc1cc[n+](CC(=O)c2cc3ccccc3oc2=O)cc1	-3.16
O=C1NC(=O)N(Cc2ccc(F)cc2)C(=O)/C1=C\c1ccoc1	-9.04
COc1ccc(C(=O)N/N=C2\SCC(=O)N2Cc2ccc3c(c2)OCO3)c(OC)c1	-23.6
CCNC(=S)N1CCN(CC(=O)Nc2ccc(Br)cc2)CC1	15
Nc1ccccc1/C=N\N=C/c1ccccc1N	-5.39
COc1ccc(CCNC(=O)CCNC(=O)N2CC(=O)Nc3ccccc32)cc1	-1.19
CN(C)C1(c2nnnn2-c2ccc(Cl)cc2)CCCCC1	-6.34
N#Cc1c(C#N)c(-c2ccccc2)n(-c2ccc(C(=O)O)cc2)c1N	-2.68
O=C(c1[nH]c(C(F)(F)F)nc1-c1ccccc1)N1CCN(c2ccccn2)CC1	-6.13
CC(=O)Nc1ccc(/C=N\NC(=O)CNS(=O)(=O)c2ccc([N+](=O)[O-])cc2)cc1	-16.2
COc1ccc(/C=C/C(=O)N2CC(C)OC(C)C2)cc1OC (stereo not drawn)	-2.82
COC(=O)CSc1nnc(CNC(=O)c2cc(OC)cc(OC)c2)n1-c1ccc(F)cc1	49.8
O=c1[nH]c(=S)[nH]c2c1C(c1ccc(Br)cc1)c1c([nH]c(=S)[nH]c1=O)O2	-8.68
O=C(OCC(=O)N1CCCC1)c1cccs1	-3.69
O=C1NCCN(C(=O)CCc2nnc(-c3ccsc3)o2)C1c1ccc(F)cc1 (stereo not drawn)	-10.6
COc1ccc(C2(CNC(=O)c3ccc(OC)c([N+](=O)[O-])c3)CCCCC2)cc1OC	-1.23
O=C(O)CCCN1C(=O)/C(=C/c2ccc(-c3nc4ccccc4s3)o2)SC1=S	-4.59
Cc1ccc(-c2nn(-c3ccccc3)cc2/C=C2\SC(=S)N(CCCCCC(=O)O)C2=O)o1	46.1
CC1(c2ccc(OC(F)F)cc2)NC(=O)N(CC(=O)Nc2ccc3[nH]c(=O)[nH]c3c2)C1=O (stereo not drawn)	-3.88

Compound	activity change, negative = inhibition [%]
CC(C)CNC(=O)c1cc(S(=O)(=O)N2CCOCC2)ccc1N1CCCC1	-5.51
Cc1ccc(NS(=O)(=O)c2ccc(NC(=O)CN(c3cc([N+](=O)[O-])ccc3C)S(C)(=O)=O)cc2)c(C)c1	-0.627
Cc1ccccc1-c1cc2nc(NCc3ccccc3)n(C)c(=O)c2s1	10.3
COC(=O)Cc1cc(=O)n(-c2nc3ccccc3s2)[nH]1	-9.29
O=C(/C=C/c1ccco1)Nc1sc2c(c1C(=O)O)CCC2	0.459
CC(=O)Nc1ccc(NC(=O)CSc2nc3nc(C)cc(C)c3c(=O)[nH]2)cc1	-2.41
CCC(=O)Nc1cccc(-n2nnnc2SCC(=O)c2ccc(C)c(C)c2)c1	-13
COc1ccc(-n2nnnc2SCC(=O)c2ccc(O)c(O)c2)cc1	-12.5
CCOc1ccccc1NC(=O)CN(C)S(=O)(=O)c1cnc[nH]1	-5.79
Cc1cc(SCNC(=O)c2ccccc2)nc(C(C)C)n1	-7.43
COc1ccc(C(C(=O)NC2CCCCC2)N(C(=O)c2sc(C)nc2C)c2ccc(OC)cc2)cc1 (stereo not drawn)	9.21
Cc1c(Cc2ccc3c(c2)OCO3)sc(NC(=O)c2ccc3ccccc3c2)c1C(N)=O	-7.43
CCOC(=O)CNC(=O)Cn1cnc2c(cnn2-c2ccc(C)cc2)c1=O	-4.81
O=c1c2ccccc2c(-c2ccc(O)cc2)nn1-c1cccc(C(F)(F)F)c1	4.72
CC(C)CN(C(=O)c1ccc(-n2cncn2)c([N+](=O)[O-])c1)C1CCS(=O)(=O)C1 (stereo not drawn)	-8.25
C/C(Cl)=C\Cn1c(O)c(N=O)c2ccccc21	3.06
CC(=O)N1CC2(C)CN(C(C)=O)CC(C)(C1)C2=O	-4.73
O=C1ON=C(c2cccc([N+](=O)[O-])c2)/C1=C/c1ccc(O)cc1	-19.1
Cc1ccc(-n2cccc2/C=C2/NC(=O)N(CC(=O)Nc3cccc(C)c3)C2=O)cc1	-3.09
O=C(O)CC1S/C(=N/N=C/c2ccc(-c3ccc(Cl)c([N+](=O)[O-])c3)o2)NC1=O (stereo not drawn)	-14.3
COCCNC(=O)C1CCC(CNS(=O)(=O)c2ccc3c(c2)CC(C)N3C(=O)C2CC2)CC1 (stereo not drawn)	-4.61
